Records with an inconclusive call do not appear. Activity calls are given as the source filed them. Unless noted, the rule behind the calls is not given here.
Assays:
[1] = qHTS profiling of the MIPE4 collection as inhibitors of Plasmodium falciparum (DD2) proliferation (AID 743345); conditions: P. falciparum Dd2 in erythrocytes, SYBR Green DNA, 72 h; at 28.5 µM (top of the series) unless noted
How it was run: (§1)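 Erythrocytes infected with P. falciparum (0.3% parasitemia, 2.5% hematocrit) incubated with compounds 72 h at 37 C, 5% CO2. Lysis with saponin/Triton buffer containing SYBR Green I, overnight at room temperature in the dark; DNA fluorescence (485/535 nm) normalised to 0.29 uM artemisinin and DMSO.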

[2] = qHTS profiling of the MIPE4 collection as inhibitors of Plasmodium falciparum (DD2) proliferation (Rep 2) (AID 743346); conditions: P. falciparum Dd2 in erythrocytes, SYBR Green DNA, 72 h; at 28.5 µM (top of the series) unless noted
How it was run: as §1

[3] = qHTS profiling of the MIPE4 collection as inhibitors of Plasmodium falciparum (HB3) proliferation (AID 743347);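 note: plate controls were DMSO vehicle wells for no effect and artemisinin wells for full effect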; conditions: P. falciparum HB3 in erythrocytes, SYBR Green DNA, 72 h; at 28.5 µM (top of the series) unless noted
How it was run: as §1

[4] = High-throughput drug toxicity screening in the BPDCN cell line Gen2.2 (AID 1224824); conditions: Gen2.2 BPDCN cells; at 45.8 µM (top of the series) unless noted;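 note: cells exposed to compounds for 48 h before reading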
How it was run: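 CellTiter-Glo luminescence read after 48 h compound exposure at 37 C defines viability; percent activity set with DMSO as 100% and bortezomib (9.2 uM final) as 0%. 500 exponentially growing cells per well, RPMI plus 10% FBS.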

[5] = High-throughput drug toxicity screening in the BPDCN cell line Cal-1 (AID 1224825); conditions: Cal-1 BPDCN cell viability, qHTS; at 45.8 µM (top of the series) unless noted
How it was run: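 500 Cal-1 cells/well, RPMI + glutamine + 10% FBS (phenol red-free); cpd added by pin tool; 48 h, 37C, 5% CO2; CTG 15 min RT, lumi read. Normalised: DMSO 100%, bortezomib 9.2 uM 0%.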

[6] = qHTS profiling for inhibitors of Plasmodium falciparum (3D7) proliferation (AID 743322);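 note: infected erythrocytes exposed to compound for 72 h before lysis; 100% = DMSO vehicle wells and 0% = 0.29 µM artemisinin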; conditions: P. falciparum 3D7 proliferation; at 28.7 µM (top of the series)
How it was run: as §1

[7] = qHTS profiling for inhibitors of Plasmodium falciparum (DD2) proliferation (AID 743323); conditions: lower = more inhibition; at 28.7 µM (top of the series)
How it was run: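 Parasite DNA quantified by SYBR Green fluorescence (ex 485, em 535 nm) after saponin/Triton lysis and overnight dark incubation. Cultures: 0.3% parasitemia, 2.5% hematocrit, 72 h, 37 C; data scaled between DMSO and 0.29 uM artemisinin.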

[8] = qHTS profiling of the MIPE4 collection as inhibitors of Plasmodium falciparum (3D7) proliferation (AID 743344);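 note: scaled between DMSO vehicle wells and 0.29 µM artemisinin as full inhibition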; conditions: P. falciparum 3D7 in erythrocytes, SYBR Green DNA fluorescence, 72 h; at 28.5 µM (top of the series) unless noted
How it was run: as §1

[9] = qHTS assay for cell viability of the p53RE-bla HCT-116 cell line (AID 743292; active = well fitted curve in the direction sought with a large enough effect; an effect the other way counts as inactive or inconclusive; note: % is set by controls: 0 for no effect and ±100 for the full control effect; nearly all actives have a fitted effect of over 55% in size)
How it was run: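 Viability of compound-treated p53RE-bla HCT-116 cells is taken from ATP-dependent luciferase luminescence. Treatment lasts 16 h at 37 C after a 5 h settling period; detection follows 30 min at room temperature.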

[10] = qHTS profiling for inhibitors of Plasmodium falciparum (HB3) proliferation (AID 743324; active = well fitted curve in the direction sought with a large enough effect; an effect the other way counts as inactive or inconclusive;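 note: 100% = DMSO vehicle wells and 0% = artemisinin-treated control wells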); conditions: Plasmodium falciparum HB3 blood-stage proliferation; at 28.7 µM (top of the series)
How it was run: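 P. falciparum HB3 grown in erythrocytes (0.3% parasitemia, 2.5% hematocrit final) with compound for 72 h at 37 C, 5% CO2. Parasite DNA detected by SYBR Green after saponin/triton lysis overnight; normalized to 0.29 uM artemisinin and DMSO.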

CNC1CCCN(c2c(F)cc3c(=O)c(C(=O)O)cn(C4CC4)c3c2OC)C1 (stereo not drawn)
parasite growth remaining, % of DMSO control (lower = more inhibition) [1]: 11.8% | parasite growth, % of control (lower = inhibition) [2]: 8.93% | growth, % of control [3]: 22.8% | cell viability, % of control (lower = more cytotoxic) [4]: 106% | viability (% of control) [5]: 32.3%

CCN(CC)CCn1c(=O)c(Cc2ccc(OC)cc2)nc2ccccc21
remaining parasite growth % (stronger effect = lower value) [6]: 41.3% | activity, percent of control [7]: 89.9% | parasite growth, % of DMSO control [8]: 206% | parasite growth remaining, % of DMSO control (lower = more inhibition) [1]: 46.8% | parasite growth, % of control (lower = inhibition) [2]: 28.1% | growth, % of control [3]: 149% | cell viability, % of control (lower = more cytotoxic) [4]: 115%

COc1cc([C@@H]2c3cc4c(cc3[C@H](O)[C@H]3COC(=O)[C@H]23)OCO4)cc(OC)c1OC
parasite growth, % of control (lower = inhibition) [2]: 10.2% | cell viability, % of control (lower = more cytotoxic) [4]: 7.94%

OC(Cn1cncn1)(Cn1cncn1)c1ccc(F)cc1F
Potency [9]: inactive | parasite growth remaining, % of DMSO control (lower = more inhibition) [1]: 101% | cell viability, % of control (lower = more cytotoxic) [4]: 66.2%

Cc1cc(NS(=O)(=O)c2ccc(N)cc2)no1
Potency [9]: inactive | cell viability, % of control (lower = more cytotoxic) [4]: 56.5%

Nc1ccc(S(=O)(=O)Nc2ccccn2)cc1
parasite growth, % of DMSO control [8]: 89.8% | parasite growth remaining, % of DMSO control (lower = more inhibition) [1]: 89.4% | parasite growth, % of control (lower = inhibition) [2]: 84.7% | growth, % of control [3]: 54.6% | cell viability, % of control (lower = more cytotoxic) [4]: 123%

O=S(=O)(c1cccc2cnccc12)N1CCCNCC1
viability (% of control) [5]: 94.6%

CCCCCCNC(=O)n1cc(F)c(=O)[nH]c1=O
parasite growth, % of DMSO control [8]: 59% | parasite growth remaining, % of DMSO control (lower = more inhibition) [1]: 32% | parasite growth, % of control (lower = inhibition) [2]: 30.5% | growth, % of control [3]: 71.2% | cell viability, % of control (lower = more cytotoxic) [4]: 106%

CCOC(=O)[C@H](CCc1ccccc1)N[C@H]1CCc2ccccc2N(CC(=O)O)C1=O
parasite growth, % of DMSO control [8]: 9.1% | parasite growth remaining, % of DMSO control (lower = more inhibition) [1]: 9.11% | parasite growth, % of control (lower = inhibition) [2]: 22.6% | growth, % of control [3]: 11.1% | cell viability, % of control (lower = more cytotoxic) [4]: 22.7%

Cc1ncc([N+](=O)[O-])n1CCO
Potency [9]: inactive | parasite growth, % of DMSO control [8]: 88.2% | parasite growth remaining, % of DMSO control (lower = more inhibition) [1]: 101% | parasite growth, % of control (lower = inhibition) [2]: 96.3% | growth, % of control [3]: 85.1% | cell viability, % of control (lower = more cytotoxic) [4]: 180%

Cc1cccc(N(C)C(=S)Oc2ccc3ccccc3c2)c1
parasite growth, % of DMSO control [8]: 51.5% | parasite growth remaining, % of DMSO control (lower = more inhibition) [1]: 84.1% | parasite growth, % of control (lower = inhibition) [2]: 51.6% | growth, % of control [3]: 50.4% | cell viability, % of control (lower = more cytotoxic) [4]: 227%

CO[C@@]12[C@H](COC(N)=O)C3=C(C(=O)C(C)=C(N)C3=O)N1C[C@@H]1N[C@@H]12
parasite growth remaining, % of DMSO control (lower = more inhibition) [1]: 7.06% | parasite growth, % of control (lower = inhibition) [2]: 6.98% | growth, % of control [3]: 2.97% | cell viability, % of control (lower = more cytotoxic) [4]: 2.55%

CC(C)(C)C(=O)OCOP(=O)(COCCn1cnc2c(N)ncnc21)OCOC(=O)C(C)(C)C
parasite growth remaining, % of DMSO control (lower = more inhibition) [1]: 96.8% | parasite growth, % of control (lower = inhibition) [2]: 97.4% | growth, % of control [3]: 82.4% | cell viability, % of control (lower = more cytotoxic) [4]: 3.53% | viability (% of control) [5]: 2.56%

COc1ncnc(NS(=O)(=O)c2ccc(N)cc2)c1OC
remaining parasite growth % (stronger effect = lower value) [6]: 82.4% | activity, percent of control [7]: 85.3% | parasite growth, % of DMSO control [8]: 170% | parasite growth remaining, % of DMSO control (lower = more inhibition) [1]: 105% | parasite growth, % of control (lower = inhibition) [2]: 99.5% | growth, % of control [3]: 747% | cell viability, % of control (lower = more cytotoxic) [4]: 106%

CNCC[C@H](Oc1cccc2ccccc12)c1cccs1
parasite growth remaining, % of DMSO control (lower = more inhibition) [1]: 7.89% | parasite growth, % of control (lower = inhibition) [2]: 14.2% | growth, % of control [3]: 3.44% | cell viability, % of control (lower = more cytotoxic) [4]: 8.39% | viability (% of control) [5]: 39.6%

CC(C)(C#N)c1cc(Cn2cncn2)cc(C(C)(C)C#N)c1
parasite growth, % of DMSO control [8]: 89.6% | parasite growth remaining, % of DMSO control (lower = more inhibition) [1]: 91.9% | parasite growth, % of control (lower = inhibition) [2]: 88.7% | cell viability, % of control (lower = more cytotoxic) [4]: 47%

O=C(O)c1cn(C2CC2)c2cc(N3CCNCC3)c(F)cc2c1=O
remaining parasite growth % (stronger effect = lower value) [6]: 95% | activity, percent of control [7]: 90.7% | remaining proliferation (% of control), lower = more inhibition [10]: 92.1% | parasite growth, % of DMSO control [8]: 75.2% | parasite growth remaining, % of DMSO control (lower = more inhibition) [1]: 85.5% | parasite growth, % of control (lower = inhibition) [2]: 67.8% | growth, % of control [3]: 76.4% | cell viability, % of control (lower = more cytotoxic) [4]: 138%

CN(C)CCc1c[nH]c2ccc(CS(=O)(=O)N3CCCC3)cc12
parasite growth remaining, % of DMSO control (lower = more inhibition) [1]: 92.8% | parasite growth, % of control (lower = inhibition) [2]: 86.7% | cell viability, % of control (lower = more cytotoxic) [4]: 25%

CN(CCOc1ccc(CC2SC(=O)NC2=O)cc1)c1ccccn1 (stereo not drawn)
parasite growth, % of DMSO control [8]: 98.7% | parasite growth remaining, % of DMSO control (lower = more inhibition) [1]: 93.4% | parasite growth, % of control (lower = inhibition) [2]: 95.7% | growth, % of control [3]: 60.7% | cell viability, % of control (lower = more cytotoxic) [4]: 101%

CCN(CC)CC#CCOC(=O)C(O)(c1ccccc1)C1CCCCC1 (stereo not drawn)
parasite growth, % of DMSO control [8]: 14.3% | parasite growth remaining, % of DMSO control (lower = more inhibition) [1]: 58.4% | parasite growth, % of control (lower = inhibition) [2]: 16.6% | cell viability, % of control (lower = more cytotoxic) [4]: 205%

Cn1nnc2c(C(N)=O)ncn2c1=O
parasite growth, % of DMSO control [8]: 97.2% | parasite growth remaining, % of DMSO control (lower = more inhibition) [1]: 86.5% | parasite growth, % of control (lower = inhibition) [2]: 120% | growth, % of control [3]: 98.2% | viability (% of control) [5]: 80.1%

COc1cnc(NS(=O)(=O)c2ccc(N)cc2)nc1
parasite growth, % of DMSO control [8]: 87.5% | parasite growth remaining, % of DMSO control (lower = more inhibition) [1]: 95.4% | parasite growth, % of control (lower = inhibition) [2]: 79.9% | viability (% of control) [5]: 21.6%

Nc1[nH]c(=O)ncc1F
parasite growth, % of DMSO control [8]: 408% | parasite growth remaining, % of DMSO control (lower = more inhibition) [1]: 104% | parasite growth, % of control (lower = inhibition) [2]: 158% | growth, % of control [3]: 699% | viability (% of control) [5]: 22.3%

CCCCOc1ccc(CC(=O)NO)cc1
parasite growth, % of DMSO control [8]: 11.6% | parasite growth remaining, % of DMSO control (lower = more inhibition) [1]: 14.7% | parasite growth, % of control (lower = inhibition) [2]: 16.4% | viability (% of control) [5]: 29%

COc1nc(N)nc2c1ncn2[C@@H]1O[C@H](CO)[C@@H](O)[C@@H]1O
parasite growth, % of DMSO control [8]: 77.9% | parasite growth remaining, % of DMSO control (lower = more inhibition) [1]: 85.4% | parasite growth, % of control (lower = inhibition) [2]: 37.8% | growth, % of control [3]: 85.6%

CS(=O)(=O)c1ccc([C@@H](O)[C@@H](CO)NC(=O)C(Cl)Cl)cc1
parasite growth, % of DMSO control [8]: 40.4% | parasite growth remaining, % of DMSO control (lower = more inhibition) [1]: 51.5% | parasite growth, % of control (lower = inhibition) [2]: 55.8% | growth, % of control [3]: 56.8%

CCN(C)C(=O)Oc1cccc([C@H](C)N(C)C)c1
parasite growth remaining, % of DMSO control (lower = more inhibition) [1]: 17.2% | viability (% of control) [5]: 73.8%

COC(c1ccccc1)(c1ccccc1)[C@H](Oc1nc(C)cc(C)n1)C(=O)O
parasite growth, % of DMSO control [8]: 102% | parasite growth remaining, % of DMSO control (lower = more inhibition) [1]: 102% | parasite growth, % of control (lower = inhibition) [2]: 81.2% | growth, % of control [3]: 105%

NS(=O)(=O)c1cc2c(cc1Cl)NC(C(Cl)Cl)NS2(=O)=O (stereo not drawn)
parasite growth, % of DMSO control [8]: 84.2% | parasite growth remaining, % of DMSO control (lower = more inhibition) [1]: 86.3% | parasite growth, % of control (lower = inhibition) [2]: 65% | growth, % of control [3]: 60.5% | viability (% of control) [5]: 94.1%
